M1 PAM: positive allosteric modulators of human M1 muscarinic receptor; activation, % at 3 µM; P11229; 360,000 compounds, 0.088% hits; CHO-K1 hM1, Fluo-8 calcium fluorescence, ACh EC20; 0% = ACh EC20, 100% = maximal ACh; in the data active means activation above about 19%, passing the limit was not always enough
Target sequence (P11229 whole entry, looked up): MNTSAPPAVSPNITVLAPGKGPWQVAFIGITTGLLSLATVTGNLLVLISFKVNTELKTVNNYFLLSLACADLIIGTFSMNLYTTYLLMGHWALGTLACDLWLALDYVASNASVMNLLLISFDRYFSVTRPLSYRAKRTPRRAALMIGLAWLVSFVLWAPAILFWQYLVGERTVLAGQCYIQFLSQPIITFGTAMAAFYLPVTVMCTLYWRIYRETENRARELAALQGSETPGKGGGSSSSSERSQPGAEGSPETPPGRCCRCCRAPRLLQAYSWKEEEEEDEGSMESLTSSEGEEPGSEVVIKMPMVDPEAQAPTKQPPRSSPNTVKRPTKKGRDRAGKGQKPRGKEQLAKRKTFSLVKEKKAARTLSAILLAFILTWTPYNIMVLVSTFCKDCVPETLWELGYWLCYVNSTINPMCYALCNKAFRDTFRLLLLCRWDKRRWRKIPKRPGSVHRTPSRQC
CHO-K1 Ca antag: M1 antagonist counterscreen hit in parental CHO-K1 cells; ATP-induced calcium, Fluo-8 fluorescence; inhibition, % at 3 µM; 360,000 compounds, 0.6% hits; AID 602250;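 active means inhibition above a per-plate cutoff, the plate's mean sample inhibition plus 3 SD, cut at about 24% in these data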;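 further: 0% = DMSO plus EC80 ATP and 100% = DMSO alone without ATP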
CHO-K1 Ca ag: M1 agonist counterscreen hit in parental CHO-K1 cells; Fluo-8 calcium fluorescence; scaled to maximal ATP response, vehicle zero; activation, % at 3 µM; 360,000 compounds, 0.48% hits; in the data active means activation above about 15%;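 further: untransfected CHO-K1 host cells lacking M1 receptor as counterscreen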
M1 antag: antagonists of human M1 muscarinic receptor; P11229; 360,000 compounds, 1.3% hits; CHO-K1 hM1, Fluo-8 calcium fluorescence, ACh EC80 antagonist; inhibition, % at 3 µM;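 active means percent inhibition above its own plate's cutoff, namely the mean of that plate's compound wells plus 3 SD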;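 further: peak over basal fluorescence ratio during 140 s after agonist addition; 0% = ACh EC80 plus DMSO and 100% = DMSO alone without agonist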
CHO-K1 Ca PAM: M1 PAM counterscreen hit in parental CHO-K1 cells. ATP EC20, Fluo-8 calcium fluorescence; 0% at ATP EC20, 100% at ATP max. 360,000 compounds, 0.02% hits. activation, % at 3 µM. AID 602247;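 active means activation above the run cutoff, the mean activation of all test compounds plus 3 SD, cut at about 40% in these data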;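 further: peak over basal fluorescence ratio in a 140 s read after ATP addition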
M1 ag: activates human CHRM1 receptor | activation, % at 3 µM | P11229 | 360,000 compounds, 0.33% hits | CHO-K1 hM1, Fluo-8 calcium fluorescence, agonist mode; 0% DMSO, 100% acetylcholine EC100 | AID 588814;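 active means activation above the run's mean compound activation plus 3 SD, cut at about 16% in these data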;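 further: peak over basal fluorescence ratio within a 140 s kinetic read after compound addition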
* = called active by the depositor. An excerpt weighted towards active compounds, which were near 2.4% of everything screened.

SMILES | M1 PAM | CHO-K1 Ca antag | CHO-K1 Ca ag | M1 antag | CHO-K1 Ca PAM | M1 ag
Cn1cc(CN2CCCC(C(=O)c3ccc(-c4ccccc4)cc3)C2)cn1 (stereo not drawn) | -13 | -15 | 3 | -3 | 19 | -11
CCC1(c2ccccc2)NC(=O)N(CC(=O)Nc2cc(S(=O)(=O)N3CCCCCC3)ccc2OC)C1=O (stereo not drawn) | -6 | 21 | 9 | 32* | 0 | 0
CC(C)C(=O)N1CCCC1(C)C(=O)Nc1ccc(-n2cncn2)cc1 (stereo not drawn) | 18 | 2 | 0 | -26 | -5 | -2
CN(Cc1ccccc1)S(=O)(=O)c1ccc(Cl)c(C(=O)OCC(=O)NC2CCS(=O)(=O)C2)c1 (stereo not drawn) | -9 | -10 | 4 | 15 | -13 | -3
CCNC(=O)C1(C)CCN(Cc2ccc(-c3ccccc3)cc2)C1 (stereo not drawn) | 0 | -5 | 1 | -9 | 2 | -7
N#Cc1cccc2cccc(S(=O)(=O)N3CCOCC3)c12 | 4 | 26* | 4 | 3 | -12 | -4
Cc1ccc(S(=O)(=O)N(C)c2ccc(OC(=O)c3cc(=O)[nH]c4ccccc34)cc2)cc1 | -1 | -8 | 0 | -9 | -1 | -2
O=C(O)Cc1sc(N/N=C\c2ccncc2)nc1-c1ccccc1 | -6 | -2 | 11 | 2 | 6 | 5
COc1cccc(N2CCN(C(=S)Nc3ccccc3OC)CC2)c1 | 10 | -8 | 0 | -6 | 10 | -4
COC(=O)Cc1ccc(OC2(C)CCN(Cc3ccccc3OC(F)F)C2)cc1 (stereo not drawn) | -22 | 19 | 0 | 55* | 0 | -9
COc1ccc(NC(=O)/C(Cl)=C(/Cl)S(=O)Cc2ccc(Cl)cc2)cn1 (stereo not drawn) | -4 | 30* | 1 | 28 | -14 | -5
C#CCOc1ccccc1CNC1CCN(Cc2ccccc2)CC1 | -6 | 0 | 1 | 2 | -2 | -7
O=C(CCn1c(=O)c2cccn2c2cccnc21)NCCCN1CCN(c2ccc(F)cc2)CC1 | -1 | -9 | 0 | 6 | 10 | -9
CCN(CC)C(=S)SCC(=O)c1ccc(F)cc1 | -4 | 13 | 0 | 24* | -4 | -1
CCN(CC)C(=O)C1CCCN(Cc2ccc3c(c2)OCO3)C1 (stereo not drawn) | -4 | 5 | -1 | 11 | -5 | -5
CCCCn1c(N)c(N(CCOC)C(=O)CC(NC(=O)c2ccccc2)c2ccccc2)c(=O)[nH]c1=O (stereo not drawn) | 4 | 11 | 0 | -7 | 5 | -4
O=C(O)Cn1cc(C(=S)N2CCOCC2)c2ccccc21 | 27* | -22 | 0 | -27 | -6 | 2
CC1CCCN(C(=O)COC(=O)c2cc(-c3cccs3)nn2-c2ccccc2)C1 (stereo not drawn) | -25 | 11 | 0 | 46* | -29 | -6
Cc1cc(C)nc(N/N=C/c2cn[nH]c2-c2ccc(F)cc2)n1 | 10 | 2 | 18* | -6 | 12 | 9
CCC(NC(=O)c1cc(COc2cc(C)c(Cl)c(C)c2)on1)c1ccncc1 (stereo not drawn) | 5 | 3 | 17* | 12 | 2 | 13
O=C(Nc1ccc([N+](=O)[O-])cc1)c1ccccc1F | 3 | -22 | 1 | -2 | 19 | -7
Cc1cccc(N(C(=O)Nc2ccc(Cl)cc2)C2=NCC(C)S2)n1 (stereo not drawn) | -4 | 11 | 15* | 18 | 3 | -7
CCOc1ccc(N(C)S(=O)(=O)c2c[nH]c(C(=O)OC)c2)cc1 | 6 | -11 | 2 | -10 | -2 | 1
COc1ccc(NC(=O)C2CCN(S(=O)(=O)c3ccc4c(c3)CC(C)N4C(C)=O)CC2)c(OC)c1 (stereo not drawn) | -4 | -12 | 4 | 2 | -2 | -3
O=C(Nc1ccc(Oc2ccccc2)cc1)c1csc([C@@H]2O[C@H](CO)[C@@H](O)[C@H]2O)n1 | -14 | 2 | 6 | 34* | 4 | 1
SMILES | M1 PAM | CHO-K1 Ca antag | CHO-K1 Ca ag | M1 antag | CHO-K1 Ca PAM | M1 ag
O=C(Nc1ccccc1N1CCOCC1)c1cc(-c2ccco2)nc2ccccc12 | -12 | 16 | 5 | 38* | 0 | 2
NNC(=O)CCN1CCN(C(c2ccccc2)c2ccccc2)CC1 | -16 | -15 | 0 | 61* | 14 | -7
Cc1cccc(C)c1-n1c(C)cc(/C=N\Nc2ccc([N+](=O)[O-])cn2)c1C | -14 | 13 | 3 | 35* | -2 | -2
C#Cc1ccc(CN2CCC(C(=O)Nc3ccc(Oc4ccccc4)nc3)CC2)cc1 | -2 | -6 | 9 | 5 | 15 | 0
O=C(Nc1ccc(OC(F)F)cc1)Nc1cccc(C(F)(F)F)c1 | -19 | 27* | 10 | 24* | -1 | 1
CC(C(=O)Nc1ccc2c(c1)OCCO2)c1ccc([N+](=O)[O-])cc1 (stereo not drawn) | -2 | -1 | 17* | 6 | 12 | 42*
c1ccc(-c2ncc(-c3ccn[nH]3)s2)cc1 | -9 | 29* | 0 | 10 | -16 | -5
CC1(C(=O)OCC(=O)NC(=O)NCc2ccccc2)CC1(Cl)Cl (stereo not drawn) | 8 | -10 | 15* | -4 | 19 | -6
CCc1nc2ccc(C(=O)N3CCCC(C(N)=O)C3)cn2c1N(CCC(C)C)CCN(C)C (stereo not drawn) | 7 | 10 | 1 | -8 | 15 | -3
COc1ccc(N/N=C(\C#N)C(=N)SCc2ccccc2)cc1 | 2 | -14 | 18* | -2 | 8 | 4
O=C(NCc1ccccc1Br)c1ccncc1 | 7 | -17 | 1 | -3 | 18 | -3
COc1ccc(CCC(=O)OCC(=O)c2c(N)n(CC(C)C)c(=O)n(C)c2=O)cc1 | -11 | 32* | 16* | 32* | -26 | 3
COc1ccc(NC(=O)Nc2ccc([N+](=O)[O-])cc2)cn1 | -5 | 18 | 16* | 23 | -15 | 8
CCOC(=O)C1CCCN(Cc2c(C(=O)N3CCOCC3)nc3ccccn23)C1 (stereo not drawn) | -10 | -12 | 0 | 14 | -7 | 23*
CC(Oc1ccc(Br)cc1)C(=O)Nc1nnc(C2CC2)s1 (stereo not drawn) | 6 | -7 | 13 | -9 | 22 | 18*
NC(=O)CC(NC(=O)Cc1ccc(Cl)cc1)c1ccc(NC2CCN(Cc3ccccc3)CC2)c([N+](=O)[O-])c1 (stereo not drawn) | -27 | 2 | 0 | 27 | -2 | -11
Cn1c(SCC(=O)NCC2CCCO2)nnc1-c1ccco1 (stereo not drawn) | 15 | -12 | 0 | -18 | 14 | 1
N#Cc1cccc(-c2csc(C(O)c3ccco3)n2)c1 (stereo not drawn) | 4 | 11 | 1 | -1 | 2 | -2
